# A selection: hits, their analogues and other compounds. The true share with any hit is near 8%.
# SW480 rerep = A quantitative high throughput screen for small molecules that induce DNA re-replication in SW480 colon adenocarcinoma cells; 340,000 tested, 1.8% active; Potency, µM (titrated, usually from 46.1 µM), for the others: top-dose re-replication activation, usual class: activators; SW480 DNA re-replication, Hoechst DNA content imaging, 48 h; also: % of control where 0% means no effect; nearly all actives have a fitted effect of over 55% in size
#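 Quantitative HTS format with DMSO vehicle controls; 48 hr drug incubation at 37 C, then 40 min Hoechst staining and scanning imager measurement at 405 nm excitation.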
# KB-V1 cytotox = qHTS assay for MDR1-selective chemotherapeutics: Primary screen using the drug-selected MDR subline cells KB-V1 | 400,000 tested, 3.4% active | Potency, µM (top dose mostly 46.1 µM), actives largely listed as cytotoxic | KB-V1 MDR cells viability, CellTiter-Glo, 72 h; also: % is scaled to controls: 0 for no effect and ±100 for the full control effect; nearly all actives have a fitted effect of over 60% in size
#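 Cytotoxicity via CellTiter-Glo luminescence after 72 h compound exposure at 37 degrees C. Cells: drug-selected KB-V1 line, DMEM phenol-red free plus 10% FBS. Compounds tested at multiple concentrations; normalized data fitted to concentration-effect curves.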
# HT1080-NT tox = qHTS for induction of synthetic lethality in tumor cells producing 2HG: qHTS for the HT-1080-NT fibrosarcoma cell line; 360,000 tested, 1.6% active; Potency, µM (series often up to 46.1 µM), for the others: at the highest dose activity, negative = less viability, hits mostly cytotoxic; HT-1080-NT fibrosarcoma viability, CellTiter-Glo ATP luminescence, 48 h;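 also: NT is the 2HG producing partner of a matched IDH1 knockdown line; 0% = DMSO-treated cells and -100% = media-only wells without cells; nearly all actives have a fitted effect of over 55% in size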
#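 A 48-hour cytotoxicity screen used HT-1080-NT cells plated 2 hours before compound delivery. ATP-based CellTiter-Glo luminescence measured viability, normalized to DMSO and no-cell controls.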
# KB-3-1 tox = qHTS assay for MDR1-selective chemotherapeutics: Primary screen using the parental adenocarcinoma cell KB-3-1 | KB-3-1 viability, CellTiter-Glo ATP luminescence, 72 h | Potency, µM (highest dose often 46.1 µM), most hits filed as cytotoxic | 400,000 tested, 1.4% active | AID 1347075, 2019; also: % is scaled to controls: 0 for no effect and ±100 for the full control effect; nearly all actives have a fitted effect of over 60% in size
#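 Screening of KB-3-1 cells (DMEM, 10% FBS, phenol-red free) ran from lowest to highest compound concentration; after 72 h at 37 °C viability was read luminescently and curves fitted.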
# HT1080 IDH1KD tx = qHTS for induction of synthetic lethality in tumor cells producing 2HG: qHTS for the HT-1080-IDH1KD cell line. HT-1080 IDH1 knockdown viability, ATP luminescence, 48 h. Potency, µM (top dose mostly 46.1 µM), without a hit: at the highest dose activity, negative = toxicity, most hits filed as cytotoxic. 360,000 tested, 2% active. AID 686971, 2013;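 also: 0% = DMSO wells and -100% = cell-free medium wells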
#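 Using the IDH1-knockdown HT-1080 line run in the same batch and compound series as the NT line, viability after 48 h at 37 °C was determined by CellTiter-Glo luminescence and expressed as % activity.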
# MCF10A rereplic = A quantitative high throughput screen for small molecules that induce DNA re-replication in MCF 10a normal breast cells; Potency, µM (titrated, usually from 46.1 µM), for the others: at the top dose activity, positive = re-replication, hits mostly activators; 350,000 tested, 2.9% active; MCF 10A DNA re-replication, Hoechst nuclear intensity, 48 h; also: % of control where 0% means no effect; nearly all actives have a fitted effect of over 50% in size
# Active calls of the source: *; i = inactive; ? = inconclusive; / = no result shown; ! = a repeat was not active; [ ] = another dose, or the depositor's remark. Calls follow the shape of the dose curve; as a rule, active = well fitted curve in the direction sought with a large enough effect; inconclusive = small, poorly fitted or top-dose-only effect, or another doubt; inactive = no such curve, though single readings can be large; an effect the other way counts as inactive or inconclusive. Potency is read from the fitted curve at half-maximal effect.
SMILES,SW480 rerep,KB-V1 cytotox,HT1080-NT tox,KB-3-1 tox,HT1080 IDH1KD tx,MCF10A rereplic
Cc1nc(-c2ccc([N+](=O)[O-])cc2)nc2[nH]ccc(=O)c12,-12%,i,?,i,30%,10%
COc1cccc(C2C=C(c3ccc(C)c(C)c3)Nc3nnnn32)c1OC (stereo not given),/,i,/,4.1µM*,/,/
Cn1c(=O)c(NC2CCCCC2)c2c3c(cccc31)C(=O)c1ccccc1-2,23µM*,i,5%,i,12%,3.7µM*
CC(=O)N(CCC(c1ccccc1)c1ccco1)Cc1cccs1 (stereo not given),-5%,21µM*,-5%,?,?,14%
CS(=O)c1nc(-c2ccc(Br)cc2)cc(-c2ccccc2)c1C#N (stereo not given),2%,?,5.6µM*,?,3.5µM*,16%
O=C(NCC1CCCCC1)c1cc(Br)ccc1Cl,2%,i,-2%,i,-3%,-1%
CCC(C)(C)c1nnc(NC(=O)c2cccc([N+](=O)[O-])c2)s1,16%,21µM*,-16%,i,-9%,-4%
CC(C)c1ccc(NC(=O)CSC2=Nc3ccccc3C3=NC(CCC(=O)NCc4ccco4)C(=O)N23)cc1 (stereo not given),/,i,/,i,/,/
C=C1C(=O)OC2C1CCC(C)=C1C(=O)C3OC3(C)C12 (stereo not given),?,?,?,?,16µM*,?
O=C(Nc1ccccc1Cl)C1CCN(c2nc3ccccc3[nH]2)CC1,/,i,/,i,/,/
Cc1ccccc1CN1CCCC(C(=O)Nc2ccc(-c3ccn[nH]3)cc2)C1 (stereo not given),?,12µM*,-10%,?,?,?
CC(=O)C1=C(O)C(=O)N(c2ccccn2)C1c1ccccc1[N+](=O)[O-] (stereo not given),21µM*,i,11%,i,1%,?
CCOC(=O)c1ccc(-c2c(-c3cc(OC)c(OC)c(OC)c3)noc2C)cc1F,2.9µM*,12µM*,?,1.6µM*!,1.8µM*,1.5µM*
Cc1cccc(NC(=O)Cn2cc(C(=O)C3CCCCC3)c3ccccc32)c1,/,i,/,i,/,/
CCOc1ccc(N=C2SC(C(=O)Nc3ccccc3C#N)C(N)=C2C(=O)Nc2ccc(Cl)cc2)cc1 (stereo not given),-2%,i,10%,i,9%,?
COc1ccc(-c2cc(C(F)(F)F)c(C#N)c(=O)[nH]2)cc1,18%,i,-12%,i,-10%,18µM*
O=S(=O)(Nc1ccc(C(O)(C(F)(F)F)C(F)(F)F)cc1)c1ccc(Cl)c2nonc12,/,?,21µM*,?,15µM*,/
Oc1c(I)cc(Cl)c2cccnc12,?,?,?,i,12µM*,?
CCCn1c(=O)c(C(=O)Nc2ccccc2C(=O)OCC)c(O)c2ccccc21,?,?,18%,?,2%,11µM*
COc1ccccc1C(=O)Nc1ccc2c(c1)nc(CCNC(C)=O)n2C,-12%,i,24%,i,14%,-4%
Cc1nc(-c2ccc(NC(=O)CC(C)C)cc2)cs1,1%,i,0%,i,-5%,4%
CN=c1c([N+](=O)[O-])nn(-c2ccc3c(c2)OCCO3)n1O,16µM*,i,-9%,i,1%,2%
CCCCNc1c(-c2ccc(OC)c(Sc3ccc(OC)cc3)c2)nc2cnccn12,?,?,29µM*,?,?,?
O=C(NC1CCCCC1)C1CCN(S(=O)(=O)c2cccc3nonc23)CC1,4%,i,8%,i,-1%,3%
Cc1ccccc1-c1noc(-c2ccc(N3CCN(C)CC3)c([N+](=O)[O-])c2)n1,/,i,/,i,/,/
SMILES,SW480 rerep,KB-V1 cytotox,HT1080-NT tox,KB-3-1 tox,HT1080 IDH1KD tx,MCF10A rereplic
COc1ccc(C(=O)OCC(=O)NCC2CCCO2)c(F)c1 (stereo not given),-3%,i,-8%,i,1%,-2%
CCOCCCNC(=O)c1cc(Sc2ccc(F)cc2)nc2ccccc12,1%,21µM*,-2%,i,-14%,?
COC(=O)c1ccc(N=c2sc(C(=O)OC)cc(=O)n2C)cc1,-1%,?,-4%,i,9%,?
COc1ccc(OC)c(NC(=O)c2cc3c(=O)oc4ccccc4c3s2)c1,/,?,/,i,/,/
COCc1cc(C)nc2sc(C(=O)Nc3cccc(OC)c3)c(N)c12,18µM*,i,9%,i,2%,10µM*
O=C(CN1CCN(C(=O)c2ccco2)CC1)N1CCc2[nH]c3ccccc3c2C1,-1%,i,30%,i,10%,7%
Clc1ccc2oc(-c3cccnc3NCc3ccccc3)nc2c1,?,i,-1%,i,-3%,16µM*
Cc1ccc(NC(=O)c2cccc(S(=O)(=O)N3CCN(c4ccc(F)cc4)CC3)c2)nc1,?,?,?,16µM*,?,11%
CCOc1c(C)cc(-c2ncccc2O)cc1C,14%,13µM*!,-1%,?,-20%,12%
Cc1nc2ccc(C(=O)N3CCN(Cc4ccccc4)CC3)cc2[nH]1,-7%,i,14%,i,2%,-21%
Cc1nc(-c2ccc(Cl)cc2)sc1CCNC(=O)C(=O)Nc1ccc(F)cc1F,/,i,/,i,/,/
Cc1cccc(NC(=O)CN2C(=O)N/C(=C/c3ccc(-c4cccc(C(=O)O)c4C)o3)C2=O)c1,-5%,i,5%,i,-1%,5%
C=C1CC2C(CCC3(C)C2CCC3(O)C(C)=O)C2(C)CCC(=O)C=C12 (stereo not given),-11%[9.22 µM],21µM*,?,21µM*,-29%,23µM*
COc1cccc(C(=O)Nc2c3c(nc4c2CCC4)CCCC3)c1,1%,15µM*,0%,i,8%,8%
Nc1ncnc2c1ncn2[C@@H]1O[C@H](COP(=O)(O)O)[C@@H](O)[C@H]1O,?,?,?,i,?,-4%

# Screens: PubChem, National Center for Advancing Translational Sciences (NCATS)
